Experimental findings from PubChem BioAssay (EPA / NIEHS) are described below.

Several values for one entry are separate records, joined by “and”; a condition that tells them apart may be missing. Equal entries are not always repeated. Records with an inconclusive call do not appear. Where a structure was tested more than once in an assay, its records may differ in their call. Activity calls are given as the source filed them. The calls were made as follows, unless noted: active = hit-call score of the fitted dose curve at least 0.9, where 1 is the maximum; inactive = score below 0.9.

Experiment [1] is described as follows: ACEA_ER_80hr: ACEA Biosciences xCELLigence Real-Time Cell Analysis on Estrogen Receptor Agonism for Proliferation (AID 2282667; active = hit-call score of the fitted dose curve at least 0.9, where 1 is the maximum). Conditions: T47D proliferation, impedance (xCELLigence), 80 h. In short, it runs like this:
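T-47D cells monitored by electrical impedance (xCELLigence) with compound present throughout; 80 h timepoint, positive-direction fitting versus DMSO. Eight-point 1:4 dilutions from 100 uM final, duplicate plates.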

Experiment [2] can be described thus: APR_HepG2_CellCycleArrest_24hr: Apredica 24-hour HepG2 Assay for Cell Cycle Arrest (AID 2282905).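 Also: cell cycle arrest scored as ratio of 2N to 4N nuclear DNA content.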 Conditions: imaging, actives raise or lower the signal. In a few lines: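 Readout: Hoechst 33342 nuclear DNA content by high-content fluorescent imaging, six images/well, 20x. Human HepG2 liver cells, 24 hr compound exposure, 0.39–200 uM, final DMSO 0.5% v/v. Gain or loss fitted relative to DMSO baseline.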

Experiment [3] can be described thus: APR_HepG2_NuclearSize_24hr: Apredica 24-hour HepG2 Assay for Nuclear Size (AID 2282907). Conditions: high-content imaging, actives raise or lower the signal. In short, it runs like this: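 Read-out: nuclear diameter from Hoechst 33342 (2 ug/mL) imaging of fixed HepG2 cells, 20x, six fields/well. Compounds ran at 0.39–200 uM for 24 hr, 0.5% DMSO final. Gain or loss was fitted bidirectionally relative to the DMSO baseline.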

The nature of experiment [4]: APR_HepG2_CellLoss_24hr: Apredica 24-hour HepG2 Assay for Cell Loss (AID 2282908).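 As to AC50: fit in both directions so a hit may be cell loss or gain.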 Particulars: high-content imaging. In short, it runs like this:
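Read-out: Hoechst 33342-stained nuclei counted by automated fluorescence imaging after formaldehyde fixation and Triton permeabilization. Ten concentrations, 0.39 to 200 uM, duplicate wells, 0.5% DMSO final. Gain or loss of signal fitted relative to DMSO baseline.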

A short description of experiment [5]: APR_HepG2_MicrotubuleCSK_24hr: Apredica 24-hour HepG2 Assay for Microtubule CSK Stabilty (AID 2282909). Conditions: HepG2 microtubule cytoskeleton imaging, actives raise or lower the signal. In a few lines: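 Read-out: alpha-tubulin immunofluorescence intensity by automated high-content imaging of fixed HepG2 cells after 24 h compound treatment. Ten concentrations, 0.39 to 200 uM, in duplicate; DMSO 0.5% v/v. Taxol positive control; DMSO-normalized bidirectional curve fitting.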

Experiment [6] in a line: APR_HepG2_MitoticArrest_24hr: Apredica 24-hour HepG2 Assay for Mitotic Arrest (AID 2282910). Particulars: high-content imaging, actives raise or lower the signal. In a few lines:
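HepG2, 24 hr dosing, 0.39–200 uM, 0.5% DMSO final. Formaldehyde-fixed, Triton-permeabilised, anti-phospho-histone H3 plus Hoechst. ArrayScan imaging at 20x; bidirectional fit vs DMSO baseline.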

A short description of experiment [7]: APR_HepG2_MitoMembPot_24hr: Apredica 24-hour HepG2 Assay for Mitochondrial Membrane Potential (AID 2282911). Particulars: imaging, actives raise or lower the signal. In short, it runs like this: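 HepG2 cells exposed 24 h to 0.39–200 uM compounds in duplicate, 0.5% v/v DMSO final. MitoTracker Red CMXRos 250 nM loaded 30 min before formaldehyde fixation; high-content imaging at 20x, bidirectional fit versus DMSO.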

Experiment [8] in a line: APR_HepG2_MitoMass_24hr: Apredica 24-hour HepG2 Assay for Mitochondrial Mass (AID 2282912). Particulars: high-content imaging, actives raise or lower the signal. In short, it runs like this: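 HepG2, 24 hr dosing, 10 concentrations 0.39–200 uM in duplicate, DMSO 0.5% final. MitoTracker Red CMXRos 250 nM, 30 min pre-fix; 3.7% formaldehyde fix. Imaging-based fluorescence intensity; gain/loss fit vs DMSO baseline.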

The nature of experiment [9]: APR_HepG2_p53Act_24hr: Apredica 24-hour HepG2 Assay for p53 Activation (AID 2282913).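 Also: p53 protein immunofluorescence averaged per cell in HepG2 with Hoechst nuclei.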 Particulars: high-content imaging, actives raise or lower the signal. In a few lines:
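HepG2 cells exposed 24 h to compounds at 0.39–200 uM in duplicate, 0.5% v/v DMSO final; fixed, permeabilized, stained with anti-p53 antibody and Hoechst 33342; fluorescence imaging; bidirectional curve fit versus DMSO.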

Experiment [10] can be described thus: APR_HepG2_CellCycleArrest_72hr: Apredica 72-hour HepG2 Assay for Cell Cycle Arrest (AID 2282914). Particulars: high-content imaging, actives raise or lower the signal. In a few lines:
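HepG2 cells exposed 72 h in duplicate to 0.39–200 uM compound, 0.5% DMSO final. Formaldehyde-fixed, Hoechst 33342-stained nuclei imaged at 20x, six fields per well; DNA content per valid cell quantified by cell-cycle image analysis, bidirectional fit versus DMSO.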

Experiment [11] is described as follows: APR_HepG2_CellLoss_72hr: Apredica 72-hour HepG2 Assay for Cell Loss (AID 2282915). Conditions: high-content imaging. In a few lines: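 HepG2 cells exposed 72 h to compound at 0.39–200 uM (10 concentrations, duplicate) in 0.5% DMSO. Fixed with 3.7% formaldehyde and Hoechst 33342-stained. Imaged at 20x; nuclear count gives cell number, fitted bidirectionally versus DMSO.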

Experiment [12] is described as follows: APR_HepG2_P-H2AX_72hr: Apredica 72-hour HepG2 Assay for H2AX Phosphorylation (AID 2282916).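 Also: phospho-histone H2A.x immunostain intensity per cell marking DNA damage.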 Particulars: imaging, actives raise or lower the signal. In short, it runs like this: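 Readout: phospho-H2A.x immunofluorescence (FITC secondary) plus Hoechst nuclear stain, high-content imaging at 20x, six fields/well. HepG2, 72 hr compound exposure, 0.39–200 uM, final DMSO 0.5% v/v. Gain or loss fitted relative to DMSO baseline.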

Experiment [13] in a line: APR_HepG2_MitoMembPot_72hr: Apredica 72-hour HepG2 Assay for Mitochondrial Membrane Potential (AID 2282917). Conditions: imaging, actives raise or lower the signal. In a few lines: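 HepG2 cells dosed 72 hr with compound at 0.39–200 uM in duplicate, 0.5% v/v DMSO final. Mitochondria stained with 250 nM MitoTracker Red CMXRos for 30 min before formaldehyde fixation, imaged by high-content fluorescence; bidirectional fit versus DMSO.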

Experiment [14] can be described thus: APR_HepG2_MitoticArrest_72hr: Apredica 72-hour HepG2 Assay for Mitotic Arrest (AID 2282918). Conditions: high-content imaging, actives raise or lower the signal. In short, it runs like this:
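HepG2 cells treated 72 h at 0.39–200 uM, 0.5% DMSO final; formaldehyde-fixed, stained with Hoechst 33342 and phospho-histone H3 antibody, imaged by high-content fluorescence; bidirectional fit versus DMSO.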

A short description of experiment [15]: APR_HepG2_MicrotubuleCSK_72hr: Apredica 72-hour HepG2 Assay for Microtubule CSK Stabilty (AID 2282919). Conditions: HepG2 microtubule cytoskeleton, high-content imaging, actives raise or lower the signal. In a few lines: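 HepG2, 72 hr cmpd exposure, 0.39–200 uM (10 pts, duplicate), 0.5% DMSO. 3.7% formaldehyde fix, 0.5% Triton perm, anti-alpha-tubulin/Cy5 plus Hoechst. HCS fluorescence intensity; bidirectional fit vs DMSO baseline; taxol as positive control.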

Experiment [16] is described as follows: APR_HepG2_P-H2AX_24hr: Apredica 24-hour HepG2 Assay for H2AX Phosphorylation (AID 2282920). Particulars: high-content imaging, actives raise or lower the signal. In short, it runs like this:
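HepG2 cells dosed 24 h at 0.39–200 uM (10 points, duplicate, 0.5% DMSO final). Formaldehyde-fixed and permeabilized, then immunostained for phospho-H2A.x with Hoechst. Fluorescence quantified by high-content imaging, fitted bidirectionally versus DMSO.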

Experiment [17] can be described thus: APR_HepG2_StressKinase_72hr: Apredica 72-hour HepG2 Assay for Stress Kinase (AID 2282921). Particulars: HepG2 stress kinase (phospho-c-Jun) imaging, actives raise or lower the signal. In a few lines:
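Phospho-c-Jun immunofluorescence measured by high-content imaging at 20x, six fields per well; bidirectional curve fitting against DMSO as baseline. Dosing: 0.39–200 uM, 72 h, 0.5% DMSO final.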

Experiment [18] in a line: APR_HepG2_StressKinase_24hr: Apredica 24-hour HepG2 Assay for Stress Kinase (AID 2282922). Particulars: HepG2 stress kinase (phospho-c-Jun) imaging, actives raise or lower the signal. In a few lines:
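Read-out: phospho-c-Jun immunofluorescence (Cy3 secondary) quantified by high-content imaging at 20x, nuclei defined by Hoechst 33342. Human HepG2 liver cells dosed 24 hr, 0.39–200 uM, DMSO 0.5% v/v; gain or loss of signal fitted relative to DMSO.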

Experiment [19] can be described thus: APR_HepG2_p53Act_72hr: Apredica 72-hour HepG2 Assay for p53 Activation (AID 2282923).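 Also: average cellular p53 protein immunofluorescence intensity in HepG2 cells.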 Conditions: high-content imaging, actives raise or lower the signal. In a few lines: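 Readout: p53 immunofluorescence quantified by automated high-content imaging at 20x, six fields per well, nuclei located via Hoechst. Dosing ran 72 hr over ten concentrations from 0.39 to 200 uM; bidirectional curve fitting against DMSO baseline.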

Experiment [20] can be described thus: APR_HepG2_MitoMass_72hr: Apredica 72-hour HepG2 Assay for Mitochondrial Mass (AID 2282924).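 Also: MitoTracker Red CMXRos stain intensity per cell imaged as mitochondrial mass.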 Conditions: high-content imaging, actives raise or lower the signal. In short, it runs like this:
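Read-out: MitoTracker Red fluorescence intensity from automated imaging (20x, six fields per well) in human HepG2 liver cells. Dosing ran 72 hr, 0.39–200 uM, 0.5% DMSO; bidirectional curve fitting versus DMSO baseline.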

As for `CCC(C)(C)C1CCC(O)CC1` (stereo unspecified), the AC50 in [1] was 2.38 µM (active) and 336 nM (active); in experiment [4], 99.8 µM (active); in experiment [9], 122 µM (active); in experiment [11] it was 122 µM (active); in [12] it was 112 µM (active); in experiment [14], 102 µM (active). The values for the concentration at half-maximal activity (AC50) in experiment [16] and in experiment [19] were 114 µM (active) and 105 µM (active), respectively. In addition, the outcome in experiment [1], in [2], in experiment [3], in experiment [5], in [6] and in [7] was inactive. In addition, the result in experiment [8], in experiment [10], in experiment [13], in [15], in experiment [17] and in [18] was inactive. In experiment [20], the result was inactive.

On to `OC1CCC(C2CCCCC2)CC1` (stereo unspecified), for which the call in [1], in experiment [2], in [3], in experiment [4], in experiment [5] and in experiment [6] was inactive. In addition, the result in [7], in experiment [8], in experiment [9], in [10], in experiment [11] and in experiment [12] was inactive. Besides, the outcome in experiment [13], in [14], in [15], in experiment [16], in experiment [17] and in [18] was inactive. For the same molecule, the molecule was classed as inactive in experiment [19] and in experiment [20].

Regarding `C[C@@H]1C[C@H]2[C@@H]3CCC4=CC(=O)C=C[C@]4(C)[C@@]3(F)[C@@H](O)C[C@]2(C)[C@@]1(O)C(=O)COP(=O)(O)O`, the AC50 in experiment [1] is 685 nM (active); in experiment [3], 9.81 µM (active); in experiment [4], 15.4 µM (active); in [5], 94 µM (active); in [6] it was 1.76 µM (active); in experiment [7], 37.7 µM (active). For the same molecule, the AC50 in [8] was 2.64 µM (active); in experiment [9], 27.5 µM (active); in experiment [10], 94 µM (active); in [11] it was 6.32 µM (active); in experiment [12], 1.09 µM (active); in experiment [13], 45.1 µM (active). Moreover, the half-maximal activity concentration (AC50) was 1.12 µM (active) in [14], 16 µM (active) in [16], 1.45 µM (active) in experiment [19] and 5.23 µM (active) in experiment [20]. The outcome in experiment [1], in experiment [2], in [15] and in [17] was inactive.

As a reminder, the AC50 is the midpoint of the concentration-response curve, whichever way the signal moves.
